In PubChem BioAssay (NCATS):
The source made the active and inactive calls. Where a call stands in place of a potency, no number is given. Calls follow the shape of the dose curve; as a rule, active = well fitted activation curve with a large enough effect; inconclusive = small, poorly fitted or top-dose-only effect; inactive = flat fitted curve, though single readings scatter.

Assay: Cellular Toxicity (caspase-3) HepG2 (AID 654);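 as to caspase-3 activation: cells exposed to compound for 16 hours before reading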
Conditions: HepG2 caspase-3 activation, luminescence; series mostly up to 92.2 µM
Text: NIH Chemical Genomics Center [NCGC]
NIH Molecular Libraries Screening Centers Network [MLSCN]
National Institutes of Environmental Health Sciences [NIEHS]
National Toxicology Program [NTP]
We have developed a 1536-well cell-based assay for quantitative high throughput screening (qHTS) against a number of cell lines to determine in vitro caspase 3/7 of small molecules. This particular assay uses the HepG2 cell line which is derived from human hepatocellular carcinoma.
NCGC Assay Protocol Summary:
The Caspase-Glo 3/7 assay (Promega) is a homogeneous method to measure caspase-3 and caspase-7 activities in cultured cells. The quantitation of caspase 3/7 activity is based on the cleavage of a peptide-aminoluciferin substrate. After caspase cleaves the substrate the free aminoluciferin is liberated and serves as the substrate of luciferase, which generates the light. The luminescent signal is proportional to amount of caspase 3/7 activity present.
Using the Caspase-Glo 3/7 assay, the amount of caspase 3/7 activity was measured in the HepG2 cell line with complete culture medium following compound treatment for 16 hours. The assay was performed in opaque white 1536-well plates. In the screen, tamoxifen and doxorubicin were used as positive controls. Library compounds were measured for their ability to cause the activation of caspase 3/7 in the cell line, as reflected by an increase in luminescence signal, in a concentration-dependent manner. Data were normalized to the controls for basal activity (DMSO only) and 100% stimulation (100 uM tamoxifen). AC50 values were determined from concentration-response data modeled with the standard Hill equation.
qHTS protocol for caspase 3/7 assay in HepG2 cells
[Step] [Parameter] [Value] [Description]
1. Reagent; 5 uL; 1500 HepG2 cells/well
2. Time; 5 hr; 37 °C incubation
4. Controls; 23 nL; Tamoxifen 0.23 uM to 100 uM & Doxorubicin 7.0 pM to 100 uM
5. Time; 16 hr; 37 °C incubation
6. Reagent; 5 uL; Caspase-Glo 3/7 reagent
7. Time; 20 min; Room Temperature
8. Detection; Luminescence; Viewlux plate reader
Keywords: caspase 3/7, apoptosis, HepG2 cell line, luminescence, NTPHTS, NTPHTS_NCGC, NIEHS, EPA, DSSTox, MLSMR, MLSCN, NIH Roadmap, qHTS, NCGC
Potency is read from the fitted curve at half-maximal effect.

Q: For `Nc1nc2ccc([N+](=O)[O-])cc2s1`, which Potency is on record?
A: inactive

Q: For `CN(C)CCC(c1ccc(Cl)cc1)c1ccccn1` (centres undefined), which Potency is on record?
A: inactive

Q: For `Oc1ccccc1O`, which Potency is on record?
A: inactive

Q: With `CN1CCC[C@H]1c1cccnc1` as the molecule, how does the Potency read?
A: inactive

Q: With `O=C(O)c1cc(O)c(O)c(O)c1` as the molecule, how does the Potency read?
A: inactive

Q: Which Potency does the source give for `c1ccc2sc(SSc3nc4ccccc4s3)nc2c1` here?
A: inactive

Q: Which Potency does the source give for `CC(C)NCC(O)COc1cccc2ccccc12` (centres undefined) here?
A: inactive

Q: Which Potency does the source give for `O=c1cc(-c2ccccc2)oc2ccccc12` here?
A: inactive

Q: With `O=C(O)/C=C\C(=O)O` as the molecule, how does the Potency read?
A: inactive

Q: For `CC1(C)S[C@@H]2[C@H](NC(=O)[C@H](N)c3ccccc3)C(=O)N2[C@H]1C(=O)O`, which Potency is on record?
A: inactive

Q: For `CN(C)c1ccc(C(=C2C=CC(=[N+](C)C)C=C2)c2ccccc2)cc1`, which Potency is on record?
A: 0.631 µM (active)

Q: For `NCCO`, which Potency is on record?
A: inactive

Q: With `c1cnc2c(c1)ccc1cccnc12` as the molecule, how does the Potency read?
A: inactive

Q: With `Nc1ccc(O)c(C(=O)O)c1` as the molecule, how does the Potency read?
A: inactive

Q: Which Potency does the source give for `C#C[C@]1(O)CC[C@H]2[C@@H]3CCc4cc(O)ccc4[C@H]3CC[C@@]21C` here?
A: inactive

Q: With `Nc1ccc(O)c([N+](=O)[O-])c1` as the molecule, how does the Potency read?
A: inactive

Q: For `Nc1ccc([N+](=O)[O-])cc1O`, which Potency is on record?
A: inactive

Q: For `COc1cc(CNC(=O)CCCC/C=C/C(C)C)ccc1O`, which Potency is on record?
A: inactive

Q: Which Potency does the source give for `COc1cc(/C=C/C(=O)CC(=O)/C=C/c2ccc(O)c(OC)c2)ccc1O` here?
A: inactive

Q: For `S=c1[nH]c2ccccc2s1`, which Potency is on record?
A: inactive

Q: Which Potency does the source give for `CCCCCCCCCCCCCCCCCC(=O)O` here?
A: inactive

Q: For `O=C1CN(/N=C/c2ccc([N+](=O)[O-])o2)C(=O)N1`, which Potency is on record?
A: inactive

Q: With `CN(C)c1ccc(N=NS(=O)(=O)O)cc1` as the molecule, how does the Potency read?
A: inactive

Q: Which Potency does the source give for `CCCOC(=O)c1ccc(O)cc1` here?
A: inactive
